Compound activity: PubChem, several laboratories
The list is not random: actives were taken first. Their share in the collection is about 1.6%.
JMJD2C inh – inhibitors of GASC-1 histone demethylase, primary screen, biochemical, fluorescence, DELFIA europium; 330,000 compounds, 0.069% hits; GST-JMJD2C(1-420) H3K9me3 demethylation; inhibition, % at 2.35 µM;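 active means more than half of a compound's replicate wells show inhibition beyond 50%, single wells judged on their own value; inconclusive means some, but no more than half, of replicates pass 50% inhibition; inactive means no replicate passes 50% inhibition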;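 further: signal counts dimethyl H3K9 product captured on neutravidin plate; 0% = median of DMSO wells and 100% = 0.3 times that DMSO median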
GRK2 inh – compounds blocking aptamer binding on GRK2 – biochemical, human GRK2, bead flow cytometry, HTS, primary screen. inhibition of aptamer binding, % at 10 µM. 330,000 compounds, 0.59% hits. AID 488847, 2010. FAM-aptamer displacement from GRK2. Beta-adrenergic receptor kinase 1 (Homo sapiens), P25098;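 active means inhibition of aptamer binding above 40%, roughly 3 SD of noise, on plates passing a quality check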;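 further: median bead fluorescence of bound FAM aptamer so fluorescent compounds give negative values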
Target sequence (P25098 whole entry, looked up): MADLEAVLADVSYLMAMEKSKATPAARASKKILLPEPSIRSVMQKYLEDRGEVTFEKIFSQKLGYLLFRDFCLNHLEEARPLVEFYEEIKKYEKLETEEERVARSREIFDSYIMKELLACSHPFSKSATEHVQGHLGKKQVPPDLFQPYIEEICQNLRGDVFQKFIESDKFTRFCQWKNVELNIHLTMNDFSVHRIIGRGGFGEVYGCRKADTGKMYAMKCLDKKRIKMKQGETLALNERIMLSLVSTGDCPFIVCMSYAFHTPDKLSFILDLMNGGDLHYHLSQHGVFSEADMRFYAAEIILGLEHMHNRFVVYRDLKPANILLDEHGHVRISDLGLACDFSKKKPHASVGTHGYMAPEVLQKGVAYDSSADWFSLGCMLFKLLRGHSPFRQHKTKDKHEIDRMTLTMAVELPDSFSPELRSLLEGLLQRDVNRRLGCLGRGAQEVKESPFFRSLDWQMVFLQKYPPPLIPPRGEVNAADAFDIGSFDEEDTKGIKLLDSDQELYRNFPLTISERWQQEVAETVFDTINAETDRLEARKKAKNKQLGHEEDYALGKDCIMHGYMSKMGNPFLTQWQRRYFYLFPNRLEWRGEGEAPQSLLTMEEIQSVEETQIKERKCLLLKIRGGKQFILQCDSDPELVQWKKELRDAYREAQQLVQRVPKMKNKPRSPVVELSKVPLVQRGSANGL
VLA-4 inh – inhibition in human VLA-4 binding assay, primary screen, VLA-4 allosteric modulator project, MLPCN library, flow cytometry, VLA-4 expressing cells; ligand binding flow cytometry; inhibition, % (about 7 µM as worked out from the volumes in the protocol); 330,000 compounds, 0.2% hits; in the data active means inhibition above about 50%
PREPL inhibitor – PREPL enzyme inhibitors, primary screen, biochemical, fluorescence polarization. Prolyl endopeptidase-like (Homo sapiens), Q4J6C6. recombinant PREPL, fluorescence polarization activity-based probe. inhibition, % at 5.96 µM. 320,000 compounds, 0.68% hits. AID 2751, 2010; in the data active means inhibition above about 43%;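 further: 0% = enzyme with DMSO and 100% = wells lacking enzyme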
Pemphigus Ab inh – inhibitors of pemphigus antibody binding to DSG3, primary screen, biochemical, bead-based, flow cytometry, scFv-GFP; DSG3-coupled beads, scFv-anti-DSG3-GFP binding; active compounds read low; AID 588358, 2011; binding (percent of control), % at 10 µM; 310,000 compounds, 0.48% hits;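 active means binding more than 3 SD below its plate's average and above zero; inconclusive means below that plate limit but binding exactly zero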;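 further: hits lower antibody fragment binding to DSG3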
* marks the source's active call; other numbers are inactive results; u = inconclusive; x = not tested or not shown; ! = repeats disagree.

SMILES	JMJD2C inh	GRK2 inh	VLA-4 inh	PREPL inhibitor	Pemphigus Ab inh
COc1ccc(/C=C2\Sc3ccc(C(=O)N4CCCC4)cc3N(C)C2=O)cc1OC	52.7*	0.0	1.8	7.2	x
CCCc1cc(=O)oc2cc(OCC(=O)NCc3cccs3)ccc12	4.5	0.0	2.7	-5.9	45.6*
c1coc(C2=Nc3cccc4cccc(c34)N2)c1	13.9	1.0	17.8	37.6	78.3*
COc1ccc(NC(=O)NCc2ccc3c(c2)OCO3)cc1	1.8	36.0	3.1	1.4	82.0*
CCOC(=O)N/N=C/c1cc(OC)c(O)c(OC)c1	2.4	2.0	21.1	4.1	106.0
CC(=O)Nc1cccc(-c2csc(Nc3ccccn3)n2)c1	1.2	0.0	-9.8	7.6	70.0*
Cc1cc(-c2ccc(N=Nc3c(S(=O)(=O)O)cc4cc(S(=O)(=O)O)cc(N)c4c3O)c(C)c2)ccc1N=Nc1c(S(=O)(=O)O)cc2cc(S(=O)(=O)O)cc(N)c2c1O	x	98.0*	35.0	23.9	x
CNC(=O)NC(=O)CSc1nnc(-c2ccco2)n1Cc1ccccc1	6.8	3.0	5.5	-8.6	u
O=C(Nc1cccc(O)c1)C1CC(c2ccc(Cl)cc2)=NO1 (stereo not drawn)	-4.4	2.0	46.9	-0.2	98.3
CCc1ccc(NS(=O)(=O)c2ccc3[nH]cc(C(=O)N4CCc5ccccc54)c(=O)c3c2)cc1	7.1	41.0*	-7.2	-18.8	x
CCCc1cc(=O)oc2cc(OCC(=O)NCc3ccccn3)ccc12	35.7	3.0	16.2	-0.6	109.1
Cc1sc2nc(SCC(=O)NCc3cccs3)[nH]c(=O)c2c1C	-1.9	1.0	7.1	-5.8	103.9
COc1cc(/C=C/C(=O)c2ccc3c(c2)OCCO3)cc(Br)c1OCC(=O)N(C)C	-2.1	1.0	14.2	-4.0	100.3
CCN1C(=O)[C@@H]2[C@@H](c3ccc(-c4ccc(F)cc4)cc3)N3CCC[C@@]3(C(=O)OC)[C@@H]2C1=O	-3.2	0.0	-7.6	22.9	104.8
Cc1cc(C)n2nc(SCc3cc(=O)oc4ccc5ccccc5c34)nc2n1	3.1	3.0	11.5	46.9*	x
CCOC(=O)CSc1nc(-c2ccccc2)nc2ccc(C)cc12	2.5	2.0	0.0	-10.6	76.5*
COc1cc(OC)c(NC(=O)c2c(-c3ccccc3)noc2C)cc1Cl	-2.7	1.0	3.1	3.5	70.4*
Nc1c(S(=O)(=O)c2cccc(Cl)c2)c2nc3ccccc3nc2n1/N=C/c1ccc(O)c(O)c1	-25.8	2.0	10.2	64.6*	x
O=c1cc(-c2ccc(O)cc2)oc2c(O)c(O)c(O)c(O)c12	x	4.0	6.9	20.4	58.2*
CCn1cc(C(=O)NCCC(C)C)c(=O)c2cc(F)c(N3CCN(C)CC3)cc21	2.7	0.0	18.4	-4.9	100.7
Cc1ccc2[nH]c(=O)c(CN(CCCN3CCOCC3)C(=O)NC3CCCCC3)cc2c1	2.8	0.0	-4.6	23.1	93.5*
O=C(CCC(=O)c1ccc(Cl)cc1)NCc1ccccc1	-3.9	0.0	3.6	13.7	99.3
Cc1cc2cc(CNC(=S)NC3CCCCC3)ccc2[nH]1	-12.0	2.0	-0.4	10.9	105.6
CCC(C)NC(=O)c1ccccc1NC(=O)CN(c1ccc(OC)cc1)S(C)(=O)=O (stereo not drawn)	0.6	3.0	12.7	5.3	96.6
Cc1c(C(=O)N2CCN(c3ccccc3)CC2)sc2ncnc(N3CCC(C)CC3)c12	10.0	0.0	-3.3	-100.9	x
SMILES	JMJD2C inh	GRK2 inh	VLA-4 inh	PREPL inhibitor	Pemphigus Ab inh
CCOc1cc(C(c2c(C)[nH][nH]c2=O)c2c(C)[nH][nH]c2=O)ccc1OC(=O)c1cccc([N+](=O)[O-])c1	1.8	5.0	-1.3	86.2*	102.2
CC(=O)Nc1ccc(NC(=O)CSc2nnc(-c3ccc4c(c3)OCO4)o2)cc1	-3.7	0.0	8.2	16.1	-14.9*
Cn1c(C(=O)N2CCN(c3ccc([N+](=O)[O-])cc3)CC2)cc2c(=O)[nH]c3ccccc3c21	26.2	x	x	x	71.6*
COc1cc(C2=NOC(C(=O)Nc3ccc(C(C)=O)cc3)C2)cc(OC)c1OC (stereo not drawn)	12.8	0.0	-4.4	1.2	79.1*
CN(C(=O)C(Cl)Cl)C1CC2C=CC1C2 (stereo not drawn)	13.5	0.0	7.3	-2.6	104.2
CN1CCc2c(sc3c2C(=O)NC(c2cccc(OC(=O)c4cccs4)c2)N3)C1 (stereo not drawn)	-9.9	12.0	-43.9	51.5*	118.5
Cc1ccc(NC(=O)NNC(=O)C2CCN(Cc3ccc(F)cc3Cl)CC2)cc1	-4.0	1.0	-2.4	17.6	50.1*
O=C(Nc1sccc1C(=O)N1CCOCC1)c1cccnc1	2.4	3.0	8.4	4.0	97.1
CC(C)CC(=O)Nc1ccc2ccccc2c1	-0.9	5.0	12.2	-9.4	94.3
COc1ccc(C(=O)c2sc3nc(-c4ccc(OC)cc4)ccc3c2N)cc1	-11.0	15.0	-52.0	10.0	26.3*
COc1ccc(OC[C@@H](O)CNC(=O)c2cccc3c2C(=O)c2ccc(-c4ccc(F)cc4OCc4ccccc4)cc2S3(=O)=O)cc1	x	0.0	-2.0	20.5	59.9*
COc1cc(Cl)c(NC2=CC(=O)C(=O)c3ccccc32)c(OC)c1	35.0	4.0	-26.7	23.1	95.3
COc1ccc(NC(=O)CSc2nccn2Cc2ccco2)cc1	-4.9	0.0	-5.4	6.4	102.9
CCC(C)c1ccc(NC(=O)N2CCN(C(=O)C3CCCO3)CC2)cc1 (stereo not drawn)	-0.2	0.0	16.2	-6.2	118.9
Cn1c(=O)c(=O)n(C)c2cc(S(=O)(=O)N3CCN(c4cccc(C(F)(F)F)c4)CC3)ccc21	-4.0	0.0	8.2	3.2	70.6*
CCN(Cc1ccncc1)Cc1ccc(OC)cc1OC	0.0	0.0	-1.9	11.8	107.2
C#CCn1c2ccccc2c2nc3ccccc3nc21	4.4	1.0	-3.0	-2.8	82.0*
NC(=O)NC(=O)CSc1nnc(-c2ccco2)n1Cc1ccccc1	50.3*	2.0	-17.4	15.0	101.8
CC(O)CNc1nc2ccccc2n1CC(=O)NC12CC3CC(CC(C3)C1)C2 (stereo not drawn)	51.4*	0.0	1.9	-11.8	108.6
CCN1CCN(C(=O)c2ccc(COc3cccc(Cl)c3)o2)CC1	-8.4	2.0	-4.0	-11.5	104.3
COc1ccc(C(=O)Nc2cc(C)c3c(=O)oc4ccccc4c3n2)cc1	-0.6	4.0	-38.5	-2.3	-3.5*
CCCCN(CCCC)c1nn[nH]n1	x	x	x	x	112.9
COc1ccc(NC(=O)CCS(=O)(=O)c2ccc3nc(C)sc3c2)cc1OC	7.9	0.0	-14.0	22.8	104.9
CCOc1ccc(S(=O)(=O)N(CC)CC(=O)NCc2ccccn2)cc1C	7.2	0.0	-0.7	14.0	91.4
